# According to PubChem BioAssay:
# Values joined by “and” are separate entries in the source; they are usually repeats but may differ in a detail not shown here. Equal values may be shown once. Records with an inconclusive call do not appear. Active and inactive are the calls of the source.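 Rule for the calls, unless noted: active = normalized viability below 100% at a tested concentration; inactive = the rest.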
# How the values were obtained:
# [1] = hESC survival regulators, cell-based (AID 493140; call rule not given here;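 note: cells exposed to compounds for four days before counting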); conditions: human embryonic stem cell survival screen; stronger effect = higher value
# [2] = sensitizers of A549 cells to miR-34 induction, primary screen, imaging, A549 dox-inducible miR-34, nuclei and caspase counts (AID 1347080;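 active = compounds whose cell count with miR-34 switched on is under 0.7 times the count with it off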); conditions: A549 miR-34 inducible, Hoechst nuclei count, 48 h
# [3] = inhibitors of Cryptococcus chitosan production, flow cytometry, Cibacron Brilliant Red staining (AID 1347148; call rule not given here;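 note: compound exposure lasted three days at 37 degrees C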); conditions: Cryptococcus neoformans chitosan, stronger effect = lower value; at 10 µM unless noted
# [4] = modifiers of HSF1 nuclear foci, imaging, Selleck Cancer Library (AID 1347162; in the data active = plate-normalised HSF1 focus index below about 0.46); conditions: human cells, at 10 µM; SSMD: measured here: HSF1 foci SSMD mean; cell count: measured here: cell number; plate-normalised HSF1 focus index: stronger effect = lower value
# [5] = survival rescue of mitochondrial mutant cells in low glucose, primary screen, MELAS cybrids, Rieske KO mouse fibroblasts, CellTiter-Glo (AID 1508586;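 active = mean z-score across replicates of 1.96 or higher in either the MELAS or the Rieske mutant cell line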;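 note: z relative to plate mean and SD of compound and empty wells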)
# [6] = ovarian cancer cell viability with rucaparib, profiling panel, oncology-focused library, rucaparib conditional (AID 1508598); conditions: patient-derived ovarian cancer cells, CellTiter-Glo viability, 144 h, stronger effect = lower value
# [7] = target: ATP-dependent translocase ABCB1 (Homo sapiens) (UniProt P08183); assay: MDR1 (ABCB1) efflux transporter inhibition, cell-based (AID 377; in the data active = fluorescence slope change above about 50%); conditions: MDR1-expressing cells, fluorescent substrate accumulation slope; stronger effect = higher value; concentration not given here
# Chain of ATP-dependent translocase ABCB1 (Homo sapiens) (P08183 whole entry, looked up): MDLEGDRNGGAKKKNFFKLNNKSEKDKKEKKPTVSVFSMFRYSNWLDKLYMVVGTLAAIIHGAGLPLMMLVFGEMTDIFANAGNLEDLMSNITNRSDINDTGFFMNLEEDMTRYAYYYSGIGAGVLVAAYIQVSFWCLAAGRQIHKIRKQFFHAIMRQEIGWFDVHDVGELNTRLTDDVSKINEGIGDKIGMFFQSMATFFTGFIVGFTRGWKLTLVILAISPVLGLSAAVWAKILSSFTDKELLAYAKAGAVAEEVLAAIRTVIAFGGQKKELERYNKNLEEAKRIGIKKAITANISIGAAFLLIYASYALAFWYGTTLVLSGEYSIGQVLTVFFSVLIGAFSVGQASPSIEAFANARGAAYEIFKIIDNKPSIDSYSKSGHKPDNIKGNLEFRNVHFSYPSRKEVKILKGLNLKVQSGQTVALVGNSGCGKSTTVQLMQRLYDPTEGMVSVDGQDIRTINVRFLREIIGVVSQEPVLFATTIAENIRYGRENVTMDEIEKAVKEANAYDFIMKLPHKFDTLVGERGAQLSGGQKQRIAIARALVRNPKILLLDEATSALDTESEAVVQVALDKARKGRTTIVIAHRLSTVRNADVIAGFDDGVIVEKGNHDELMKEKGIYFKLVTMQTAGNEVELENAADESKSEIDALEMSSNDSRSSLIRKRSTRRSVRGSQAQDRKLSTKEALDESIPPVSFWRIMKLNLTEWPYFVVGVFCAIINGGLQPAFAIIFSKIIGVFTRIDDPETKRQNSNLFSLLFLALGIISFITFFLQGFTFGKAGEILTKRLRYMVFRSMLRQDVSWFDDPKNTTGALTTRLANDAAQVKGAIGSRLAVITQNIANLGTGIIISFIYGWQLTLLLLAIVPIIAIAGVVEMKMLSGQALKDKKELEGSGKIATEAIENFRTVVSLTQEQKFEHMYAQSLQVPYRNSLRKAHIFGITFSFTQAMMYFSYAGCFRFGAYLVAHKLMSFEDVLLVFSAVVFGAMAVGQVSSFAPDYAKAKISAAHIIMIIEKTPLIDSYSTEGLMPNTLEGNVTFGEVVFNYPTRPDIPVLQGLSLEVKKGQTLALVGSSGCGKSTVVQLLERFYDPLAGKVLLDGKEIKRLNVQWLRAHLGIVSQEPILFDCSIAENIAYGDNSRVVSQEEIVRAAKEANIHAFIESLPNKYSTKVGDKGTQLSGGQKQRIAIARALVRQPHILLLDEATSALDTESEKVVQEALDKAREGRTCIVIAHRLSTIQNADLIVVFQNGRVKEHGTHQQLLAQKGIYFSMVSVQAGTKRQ
# [8] = circadian clock period modulators, cell-based, LOPAC library, luminescence reporter (AID 2774; call rule not given here;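 note: values are relative to mean of DMSO wells on each plate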); conditions: circadian reporter cells, at 7 µM, actives lie on both sides
# [9] = liver-stage malaria parasite growth inhibition, primary screen, cell-based, HepG2, luciferase luminescence, HepG2 viability (AID 624349; in the data active = parasite load remaining mostly below about 12%, no sharp cut-off; inactive = mostly above about 10%;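 note: 100% = mean of DMSO negative control wells on the same plate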); conditions: P. berghei liver stage in HepG2, luciferase luminescence, concentration not given here; parasite load remaining: stronger effect = lower value; viability: measured here: HepG2 viability without parasites
# [10] = test system: Hepatitis C virus NS3 helicase; assay: HCV NS3 helicase inhibitors, primary screen, biochemical, fluorescence polarization, LOPAC1280 library (AID 687035; in the data active = inhibition above about 37%); conditions: Purified HCV NS3 helicase, Cy5-dT15 ssDNA binding fluorescence polarization; stronger effect = higher value; concentration not given here
# [11] = Cy5 fluorescence quenching or enhancement artefacts, artefact control for HCV NS3 helicase inhibitor project, biochemical, LOPAC1280 (AID 687037; call rule not given here); conditions: Cy5-DNA-NS3h complex fluorescence interference counterscreen
# [12] = phospholipid biosynthesis inhibitors in animal cells, primary screen, cell-based, LOPAC library, screen 4 (AID 1347384; call rule not given here); conditions: phospholipid biosynthesis inhibition screen, at 10 µM
# [13] = viability rescue of complex I mutant cybrids, primary screen, cell-based, galactose medium, ATP luminescence (AID 1645843;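 active = z-score of at least 1.8 in each of two replicates, scored against plate mean and spread of sample wells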;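 note: positive z means more ATP and so rescue of galactose-driven cybrid death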); conditions: complex I mutant cybrid cells, 72 h, stronger effect = higher value
# [14] = stronger effect = lower value, cell number ratio, induced over uninduced
# [15] = measured here: relative caspase fold change +Dox/-Dox
# [16] = measured here: total cells with miR-34 induction, stronger effect = lower value
# [17] = measured here: total cells without miR-34 induction
# [18] = MELAS cybrid survival, CellTiter-Glo 48 h, stronger effect = higher value
# [19] = Rieske KO mouse fibroblast survival, CellTiter-Glo 72 h
structure (smiles),measurement,setting,value
CCCCC/C=C\C/C=C\CCCCCCCCCC(=O)O,survival,[1],74.2 (inactive)
same,fold change,[2]; [14],0.992 (inactive) and 1.02 (inactive)
same,fold change,[2]; [15],0.988 and 0.888
same,cell count,[2]; [16],6110 and 5920
same,cell count,[2]; [17],6160 and 5820
same,fold fluorescence,[3],3.91 (inactive)
CC(=O)N[C@@H](CSC/C=C(\C)CC/C=C(\C)CC/C=C(\C)CCC=C(C)C)C(=O)O,survival,[1],106 (inactive)
same,fold change,[2]; [14],0.941 (inactive) and 0.949 (inactive)
same,fold change,[2]; [15],1.39 and 0.928
same,cell count,[2]; [16],6090 and 5570
same,cell count,[2]; [17],6470 and 5860
same,fold fluorescence,[3],5.22 (inactive)
CCCCC[C@H](O)/C=C/C1=C(CCCCCCC(=O)O)C(=O)CC1,survival,[1],68.1 (inactive)
same,fold change,[2]; [14],0.976 (inactive) and 0.956 (inactive)
same,fold change,[2]; [15],1.34 and 1.33
same,cell count,[2]; [16],6120 and 6210
same,cell count,[2]; [17],6270 and 6500
same,fold fluorescence,[3],3.81 (inactive)
CCCCC[C@H](O)/C=C/[C@H]1C(=O)C=C[C@@H]1C/C=C\CCCC(=O)O,survival,[1],86.8 (inactive)
same,fold change,[2]; [14],0.937 (inactive) and 0.931 (inactive)
same,fold change,[2]; [15],1.17 and 1.23
same,cell count,[2]; [16],6120 and 6100
same,cell count,[2]; [17],6540 and 6550
same,fold fluorescence,[3],4.57 (inactive)
CC(C)=CCC/C(C)=C/CC/C(C)=C/CSCC(=O)O,survival,[1],89.7 (inactive)
same,fold change,[2]; [14],0.964 (inactive) and 0.982 (inactive)
same,fold change,[2]; [15],1.23 and 1.52
same,cell count,[2]; [16],5900
same,cell count,[2]; [17],6120 and 6010
same,fold fluorescence,[3],2.64 (inactive)
COc1ccc(C2=NC(c3ccc(Cl)cc3)C(c3ccc(Cl)cc3)N2C(=O)N2CCNC(=O)C2)c(OC(C)C)c1 (stereo unspecified),fold change,[2]; [14],0.914 (inactive) and 0.912 (inactive) and 0.921 (inactive)
same,fold change,[2]; [15],0.374 and 0.688 and 0.486
same,cell count,[2]; [16],2920 and 2710 and 7580
same,cell count,[2]; [17],3200 and 2970 and 8230
same,SSMD,[4],2.83
same,cell count,[4],7540
same,plate-normalised HSF1 focus index,[4],1.18 (inactive)
same,z-score,[5]; [18],0.254 (inactive) and -0.293 (inactive) and -0.371 (inactive)
same,z-score,[5]; [19],0.0375 and 0.393 and 0.654
same,viability,"[6]; at 0.000305 µM, OCI-C5x cells, with rucaparib 10 µM, 100% = cells with rucaparib alone",120% (inactive)
same,viability,"[6]; at 0.000305 µM, OCI-C5x cells, without rucaparib",129% (inactive)
same,viability,"[6]; at 0.000305 µM, OCI-P5x cells, with rucaparib 20 µM, 100% = cells with rucaparib alone",108% (inactive)
same,viability,"[6]; at 0.000305 µM, OCI-P5x cells, without rucaparib",104% (inactive)
same,viability,"[6]; at 0.00122 µM, OCI-C5x cells, with rucaparib 10 µM, 100% = cells with rucaparib alone",116% (inactive)
same,viability,"[6]; at 0.00122 µM, OCI-C5x cells, without rucaparib",136% (inactive)
same,viability,"[6]; at 0.00122 µM, OCI-P5x cells, with rucaparib 20 µM, 100% = cells with rucaparib alone",104% (inactive)
same,viability,"[6]; at 0.00122 µM, OCI-P5x cells, without rucaparib",93.6% (active)
same,viability,"[6]; at 0.00488 µM, OCI-C5x cells, with rucaparib 10 µM, 100% = cells with rucaparib alone",112% (inactive)
same,viability,"[6]; at 0.00488 µM, OCI-C5x cells, without rucaparib",124% (inactive)
same,viability,"[6]; at 0.00488 µM, OCI-P5x cells, with rucaparib 20 µM, 100% = cells with rucaparib alone",96.2% (active)
same,viability,"[6]; at 0.00488 µM, OCI-P5x cells, without rucaparib",91.7% (active)
same,viability,"[6]; at 0.0195 µM, OCI-C5x cells, with rucaparib 10 µM, 100% = cells with rucaparib alone",110% (inactive)
same,viability,"[6]; at 0.0195 µM, OCI-C5x cells, without rucaparib",128% (inactive)
same,viability,"[6]; at 0.0195 µM, OCI-P5x cells, with rucaparib 20 µM, 100% = cells with rucaparib alone",97% (active)
same,viability,"[6]; at 0.0195 µM, OCI-P5x cells, without rucaparib",93.4% (active)
same,viability,"[6]; at 0.0781 µM, OCI-C5x cells, with rucaparib 10 µM, 100% = cells with rucaparib alone",108% (inactive)
same,viability,"[6]; at 0.0781 µM, OCI-C5x cells, without rucaparib",124% (inactive)
same,viability,"[6]; at 0.0781 µM, OCI-P5x cells, with rucaparib 20 µM, 100% = cells with rucaparib alone",102% (inactive)
same,viability,"[6]; at 0.0781 µM, OCI-P5x cells, without rucaparib",95.5% (active)
same,viability,"[6]; at 0.313 µM, OCI-C5x cells, with rucaparib 10 µM, 100% = cells with rucaparib alone",113% (inactive)
same,viability,"[6]; at 0.313 µM, OCI-C5x cells, without rucaparib",115% (inactive)
same,viability,"[6]; at 0.313 µM, OCI-P5x cells, with rucaparib 20 µM, 100% = cells with rucaparib alone",97.6% (active)
same,viability,"[6]; at 0.313 µM, OCI-P5x cells, without rucaparib",86.9% (active)
same,viability,"[6]; at 1.25 µM, OCI-C5x cells, with rucaparib 10 µM, 100% = cells with rucaparib alone",103% (inactive)
same,viability,"[6]; at 1.25 µM, OCI-C5x cells, without rucaparib",111% (inactive)
same,viability,"[6]; at 1.25 µM, OCI-P5x cells, with rucaparib 20 µM, 100% = cells with rucaparib alone",91.3% (active)
same,viability,"[6]; at 1.25 µM, OCI-P5x cells, without rucaparib",89.1% (active)
same,viability,"[6]; at 5 µM, OCI-C5x cells, with rucaparib 10 µM, 100% = cells with rucaparib alone",109% (inactive)
same,viability,"[6]; at 5 µM, OCI-C5x cells, without rucaparib",104% (inactive)
same,viability,"[6]; at 5 µM, OCI-P5x cells, with rucaparib 20 µM, 100% = cells with rucaparib alone",82.1% (active)
same,viability,"[6]; at 5 µM, OCI-P5x cells, without rucaparib",90.4% (active)
COc1ccc(-c2ccc(N)[n+](CCCC(=O)O)n2)cc1,fluorescence slope change,[7],101% (active)
same,period change,[8],0.235 h (inactive)
same,survival,[1],6.75 (inactive)
same,parasite load remaining,[9],113% (inactive) and 70.4% (inactive)
same,viability,[9],102% and 78.3%
same,inhibition,[10],-3% (inactive)
same,fluorescence ratio (interference),[11],0.9 (inactive)
same,fold change,[2]; [14],0.962 (inactive) and 0.851 (inactive)
same,fold change,[2]; [15],1.4 and 1.26
same,cell count,[2]; [16],9690 and 9480
same,cell count,[2]; [17],10100 and 11100
same,outcome,[12],inactive
same,z-score,[5]; [18],0.473 (inactive)
same,z-score,[5]; [19],0.0476
same,z-score,[13],0.685 (inactive)
